# Test results: the supplement of paper PMC4022240
# ± gives the standard deviation.
# T1: HaloTag-ATRX ADD domain (163-292)
# T1 chain: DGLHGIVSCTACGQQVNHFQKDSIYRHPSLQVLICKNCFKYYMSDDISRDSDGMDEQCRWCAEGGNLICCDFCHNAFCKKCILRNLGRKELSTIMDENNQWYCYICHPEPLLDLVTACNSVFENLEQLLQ
# What was measured:
# Test in all cases: peptide microarray binding signal (635 nm), min-max normalized on array (fraction of array maximum); higher = stronger binding
# [1] = target: T1, HaloTag-ATRX ADD domain (163-292)
# How it was run: (§1)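 An Axon GenePix 4000B scanned the arrays at 635 nm for signal and at 532 nm to catch misprints. Those arrays held histone 13-mer peptide–cellulose conjugates printed in triplicate on nitrocellulose with a Cy3 tracer, blocked overnight at 4°C and probed for 1 h at 4°C with biotin-labelled HaloTag reader fusions (10 nM to 1 μM) plus streptavidin-Alexa Fluor 647 or with rabbit histone antibodies (1:10,000 to 1:2,000) plus anti-rabbit Alexa 647. Each binding signal is a triplicate-spot mean intensity, scaled min-max within its library.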
# [2] = target: HaloTag-ING2 PHD (mouse Ing2 200-280)
# How it was run: as §1
# [3] = target: anti-H3K4me3 antibody ab8580
# How it was run: as §1
# [4] = target: anti-H3K9me3 antibody ab8898
# How it was run: as §1
# [5] = peptide region: H4 1-13, peptide modifications: H4S1ph H4R3me2a, binder concentration: 1:2,000 dilution
# [6] = peptide region: H4 1-13, peptide modifications: H4S1ph H4R3me2a, binder concentration: 1:10,000 dilution
# [7] = peptide region: H4 8-19, peptide modifications: H4R17me2a, binder concentration: 1:2,000 dilution
# [8] = peptide region: H4 8-19, peptide modifications: H4R17me2a, binder concentration: 1:10,000 dilution
# [9] = peptide region: H4 1-13, peptide modifications: H4S1ph H4K12ac, binder concentration: 1:2,000 dilution
# [10] = peptide region: H4 1-13, peptide modifications: H4S1ph H4K12ac, binder concentration: 1:10,000 dilution
# [11] = peptide region: H4 8-19, peptide modifications: H4R17cit, binder concentration: 1:2,000 dilution
# [12] = peptide region: H4 8-19, peptide modifications: H4R17cit, binder concentration: 1:10,000 dilution
# [13] = peptide region: H4 8-19, peptide modifications: H4K8ac H4K12ac H4K16ac, binder concentration: 1:2,000 dilution
# [14] = peptide region: H4 8-19, peptide modifications: H4R17me1, binder concentration: 1:2,000 dilution
# [15] = peptide region: H4 8-19, peptide modifications: H4R17me1, binder concentration: 1:10,000 dilution
# [16] = peptide region: H4 8-19, peptide modifications: H4K16ac, binder concentration: 1:2,000 dilution
# [17] = peptide region: H4 8-19, peptide modifications: H4K16ac, binder concentration: 1:10,000 dilution
# [18] = peptide region: H4 1-13, peptide modifications: H4S1ph H4R3cit, binder concentration: 1:2,000 dilution
# [19] = peptide region: H4 1-13, peptide modifications: H4S1ph H4R3cit, binder concentration: 1:10,000 dilution
# [20] = peptide region: H4 8-19, peptide modifications: H4K12ac, binder concentration: 1:2,000 dilution
# [21] = peptide region: H4 8-19, peptide modifications: H4K12ac, binder concentration: 1:10,000 dilution
# [22] = peptide region: H4 8-19, peptide modifications: H4K8ac H4K16ac, binder concentration: 1:2,000 dilution
# [23] = peptide region: H4 8-19, peptide modifications: H4K8ac H4K16ac, binder concentration: 1:10,000 dilution
binder,measurement,setting,value
SGRGKGGKGLGKG [H4 1-13 Sph G Rme2a G K G G K G L G K G],peptide microarray binding signal,"[1]; peptide region: H4 1-13, peptide modifications: H4S1ph H4R3me2a, binder concentration: 50 nM",0.00605 ± 0.001
same,peptide microarray binding signal,"[1]; peptide region: H4 1-13, peptide modifications: H4S1ph H4R3me2a, binder concentration: 500 nM",0.0165 ± 0.0018
same,peptide microarray binding signal,"[2]; peptide region: H4 1-13, peptide modifications: H4S1ph H4R3me2a, binder concentration: 10 nM",0.00334 ± 4.8e-05
same,peptide microarray binding signal,"[2]; peptide region: H4 1-13, peptide modifications: H4S1ph H4R3me2a, binder concentration: 100 nM",0.00794 ± 0.0014
same,peptide microarray binding signal,[3]; [5],0.00225 ± 0.00023
same,peptide microarray binding signal,[3]; [6],0.00194 ± 6.3e-05
same,peptide microarray binding signal,[4]; [5],0.000982 ± 4.2e-05
same,peptide microarray binding signal,[4]; [6],0.00104 ± 1.1e-05
KGLGKGGAKRHRK [H4 8-19 K G L G K G G A K Rme2a H R K],peptide microarray binding signal,"[1]; peptide region: H4 8-19, peptide modifications: H4R17me2a, binder concentration: 50 nM",0.00395 ± 0.00035
same,peptide microarray binding signal,"[1]; peptide region: H4 8-19, peptide modifications: H4R17me2a, binder concentration: 500 nM",0.00957 ± 0.00096
same,peptide microarray binding signal,"[2]; peptide region: H4 8-19, peptide modifications: H4R17me2a, binder concentration: 10 nM",0.00358 ± 3.8e-05
same,peptide microarray binding signal,"[2]; peptide region: H4 8-19, peptide modifications: H4R17me2a, binder concentration: 100 nM",0.0085 ± 0.00064
same,peptide microarray binding signal,[3]; [7],0.00051 ± 1.5e-05
same,peptide microarray binding signal,[3]; [8],0.000913 ± 1.6e-05
same,peptide microarray binding signal,[4]; [7],0.000483 ± 1.7e-05
same,peptide microarray binding signal,[4]; [8],0.00208 ± 0.00045
SGRGKGGKGLGKG [H4 1-13 Sph G R G K G G K G L G Kac G],peptide microarray binding signal,"[1]; peptide region: H4 1-13, peptide modifications: H4S1ph H4K12ac, binder concentration: 50 nM",0.00392 ± 0.00035
same,peptide microarray binding signal,"[1]; peptide region: H4 1-13, peptide modifications: H4S1ph H4K12ac, binder concentration: 500 nM",0.0105 ± 0.00038
same,peptide microarray binding signal,"[2]; peptide region: H4 1-13, peptide modifications: H4S1ph H4K12ac, binder concentration: 10 nM",0.00269 ± 6.6e-05
same,peptide microarray binding signal,"[2]; peptide region: H4 1-13, peptide modifications: H4S1ph H4K12ac, binder concentration: 100 nM",0.00893 ± 0.00049
same,peptide microarray binding signal,[3]; [9],0.000378 ± 1e-05
same,peptide microarray binding signal,[3]; [10],0.000742 ± 1.3e-05
same,peptide microarray binding signal,[4]; [9],0.000649 ± 0.00018
same,peptide microarray binding signal,[4]; [10],0.00075 ± 7.9e-06
KGLGKGGAKRHRK [H4 8-19 K G L G K G G A K Rcit H R K],peptide microarray binding signal,"[1]; peptide region: H4 8-19, peptide modifications: H4R17cit, binder concentration: 50 nM",0.0003448 ± 3.2e-06
same,peptide microarray binding signal,"[1]; peptide region: H4 8-19, peptide modifications: H4R17cit, binder concentration: 500 nM",0.000381 ± 4e-06
same,peptide microarray binding signal,"[2]; peptide region: H4 8-19, peptide modifications: H4R17cit, binder concentration: 10 nM",0.00191 ± 4e-05
same,peptide microarray binding signal,"[2]; peptide region: H4 8-19, peptide modifications: H4R17cit, binder concentration: 100 nM",0.000354 ± 4.1e-06
same,peptide microarray binding signal,[3]; [11],7.55e-05 ± 8.5e-07
same,peptide microarray binding signal,[3]; [12],0.000685 ± 1.5e-05
same,peptide microarray binding signal,[4]; [11],3.02e-05 ± 3.4e-07
same,peptide microarray binding signal,[4]; [12],0
KGLGKGGAKRHRK [H4 8-19 Kac G L G Kac G G A Kac R H R K],peptide microarray binding signal,"[1]; peptide region: H4 8-19, peptide modifications: H4K8ac H4K12ac H4K16ac, binder concentration: 500 nM",0.000476 ± 4.9e-06
same,peptide microarray binding signal,"[2]; peptide region: H4 8-19, peptide modifications: H4K8ac H4K12ac H4K16ac, binder concentration: 100 nM",7.09e-05 ± 1.5e-06
same,peptide microarray binding signal,[3]; [13],1.89e-05 ± 2.2e-07
same,peptide microarray binding signal,[4]; [13],3.02e-05 ± 3.4e-07
KGLGKGGAKRHRK [H4 8-19 K G L G K G G A K Rme H R K],peptide microarray binding signal,"[1]; peptide region: H4 8-19, peptide modifications: H4R17me1, binder concentration: 50 nM",0.00987 ± 0.0027
same,peptide microarray binding signal,"[1]; peptide region: H4 8-19, peptide modifications: H4R17me1, binder concentration: 500 nM",0.016 ± 0.0014
same,peptide microarray binding signal,"[2]; peptide region: H4 8-19, peptide modifications: H4R17me1, binder concentration: 10 nM",0.00352 ± 6.8e-05
same,peptide microarray binding signal,"[2]; peptide region: H4 8-19, peptide modifications: H4R17me1, binder concentration: 100 nM",0.00865 ± 0.00034
same,peptide microarray binding signal,[3]; [14],0.00119 ± 0.0002
same,peptide microarray binding signal,[3]; [15],0.00148 ± 8e-05
same,peptide microarray binding signal,[4]; [14],0.00112 ± 4.3e-05
same,peptide microarray binding signal,[4]; [15],0.00138 ± 1.4e-05
KGLGKGGAKRHRK [H4 8-19 K G L G K G G A Kac R H R K],peptide microarray binding signal,"[1]; peptide region: H4 8-19, peptide modifications: H4K16ac, binder concentration: 50 nM",0.00483 ± 0.00015
same,peptide microarray binding signal,"[1]; peptide region: H4 8-19, peptide modifications: H4K16ac, binder concentration: 500 nM",0.0126 ± 0.00055
same,peptide microarray binding signal,"[2]; peptide region: H4 8-19, peptide modifications: H4K16ac, binder concentration: 10 nM",0.00388 ± 8.9e-05
same,peptide microarray binding signal,"[2]; peptide region: H4 8-19, peptide modifications: H4K16ac, binder concentration: 100 nM",0.0106 ± 0.0026
same,peptide microarray binding signal,[3]; [16],0.00238 ± 0.00047
same,peptide microarray binding signal,[3]; [17],0.002 ± 4.9e-05
same,peptide microarray binding signal,[4]; [16],0.00181 ± 6e-05
same,peptide microarray binding signal,[4]; [17],0.00127 ± 3.4e-05
SGRGKGGKGLGKG [H4 1-13 Sph G Rcit G K G G K G L G K G],peptide microarray binding signal,"[1]; peptide region: H4 1-13, peptide modifications: H4S1ph H4R3cit, binder concentration: 50 nM",0.00335 ± 0.00024
same,peptide microarray binding signal,"[1]; peptide region: H4 1-13, peptide modifications: H4S1ph H4R3cit, binder concentration: 500 nM",0.00524 ± 0.00019
same,peptide microarray binding signal,"[2]; peptide region: H4 1-13, peptide modifications: H4S1ph H4R3cit, binder concentration: 10 nM",0.00281 ± 4.1e-05
same,peptide microarray binding signal,"[2]; peptide region: H4 1-13, peptide modifications: H4S1ph H4R3cit, binder concentration: 100 nM",0.00418 ± 0.0002
same,peptide microarray binding signal,[3]; [18],0.000378 ± 3.9e-06
same,peptide microarray binding signal,[3]; [19],0.000685 ± 7.2e-06
same,peptide microarray binding signal,[4]; [18],0.000136
same,peptide microarray binding signal,[4]; [19],0.00121 ± 0.00012
KGLGKGGAKRHRK [H4 8-19 K G L G Kac G G A K R H R K],peptide microarray binding signal,"[1]; peptide region: H4 8-19, peptide modifications: H4K12ac, binder concentration: 50 nM",0.00743 ± 0.00047
same,peptide microarray binding signal,"[1]; peptide region: H4 8-19, peptide modifications: H4K12ac, binder concentration: 500 nM",0.0289 ± 0.0017
same,peptide microarray binding signal,"[2]; peptide region: H4 8-19, peptide modifications: H4K12ac, binder concentration: 10 nM",0.00352 ± 0.00036
same,peptide microarray binding signal,"[2]; peptide region: H4 8-19, peptide modifications: H4K12ac, binder concentration: 100 nM",0.0073 ± 0.00023
same,peptide microarray binding signal,[3]; [20],0.000189 ± 2e-06
same,peptide microarray binding signal,[3]; [21],0.00302 ± 6.8e-05
same,peptide microarray binding signal,[4]; [20],0.0031 ± 4e-05
same,peptide microarray binding signal,[4]; [21],0.00283 ± 0.00018
KGLGKGGAKRHRK [H4 8-19 Kac G L G K G G A Kac R H R K],peptide microarray binding signal,"[1]; peptide region: H4 8-19, peptide modifications: H4K8ac H4K16ac, binder concentration: 50 nM",0.000439 ± 1.5e-05
same,peptide microarray binding signal,"[1]; peptide region: H4 8-19, peptide modifications: H4K8ac H4K16ac, binder concentration: 500 nM",9.52e-05 ± 1e-06
same,peptide microarray binding signal,"[2]; peptide region: H4 8-19, peptide modifications: H4K8ac H4K16ac, binder concentration: 10 nM",0.0043 ± 0.0012
same,peptide microarray binding signal,"[2]; peptide region: H4 8-19, peptide modifications: H4K8ac H4K16ac, binder concentration: 100 nM",0.000283
same,peptide microarray binding signal,[3]; [22],0.000113
same,peptide microarray binding signal,[3]; [23],0.00143 ± 0.00034
same,peptide microarray binding signal,[4]; [22],4.53e-05
same,peptide microarray binding signal,[4]; [23],5.77e-05 ± 6.6e-07
